# Assay outcomes as filed in PubChem BioAssay.
# Six1-Eya2 blk = blocks human Six1 binding to Eya2 | Q15475+O00167 | AlphaScreen GST-Six1/His-Eya2 binding, biochemical; hits give low values | activity change, % (test concentration not listed) | 360,000 compounds, 0.56% hits; in the data active = activity change below about -65%; inconclusive = mostly about -30% to -63%; note: % is set by controls: 0 for no effect and ±100 for the full control effect
# Target sequence (O00167 whole entry, looked up): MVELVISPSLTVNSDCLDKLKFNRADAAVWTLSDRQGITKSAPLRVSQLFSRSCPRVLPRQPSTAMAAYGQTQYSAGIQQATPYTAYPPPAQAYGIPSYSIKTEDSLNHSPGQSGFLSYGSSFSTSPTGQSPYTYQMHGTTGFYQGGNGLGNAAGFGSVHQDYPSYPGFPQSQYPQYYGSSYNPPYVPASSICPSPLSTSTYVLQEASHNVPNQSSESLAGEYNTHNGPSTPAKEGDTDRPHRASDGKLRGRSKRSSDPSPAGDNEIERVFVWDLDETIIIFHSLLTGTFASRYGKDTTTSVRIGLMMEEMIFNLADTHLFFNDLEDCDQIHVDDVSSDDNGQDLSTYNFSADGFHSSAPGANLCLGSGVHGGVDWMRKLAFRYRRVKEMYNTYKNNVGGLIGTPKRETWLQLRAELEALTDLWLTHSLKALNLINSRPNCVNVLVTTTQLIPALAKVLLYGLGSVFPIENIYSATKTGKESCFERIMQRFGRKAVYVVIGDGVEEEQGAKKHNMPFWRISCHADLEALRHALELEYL
# Target sequence (Q15475 whole entry, looked up): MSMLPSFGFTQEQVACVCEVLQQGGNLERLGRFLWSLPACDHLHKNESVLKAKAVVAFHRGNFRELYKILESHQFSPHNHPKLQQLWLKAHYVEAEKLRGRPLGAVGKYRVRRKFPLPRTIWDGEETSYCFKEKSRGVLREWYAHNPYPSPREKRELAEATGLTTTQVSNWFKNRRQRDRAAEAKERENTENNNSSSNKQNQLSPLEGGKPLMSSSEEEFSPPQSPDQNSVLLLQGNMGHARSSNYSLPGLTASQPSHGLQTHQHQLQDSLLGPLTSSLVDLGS
#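 AlphaScreen with GST-Six1 and His-Eya2 (5X mix: 250 nM and 500 nM), glutathione donor and nickel acceptor beads; buffer 50 mM Tris pH 8.0, 300 mM NaCl, 1 mM TCEP; 1 h at 37 C in the dark.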
# JMJD2A Tudor inh = inhibitors of human JMJD2A Tudor domain | AlphaScreen JMJD2A-Tudor / H3K4me3 peptide binding | 390,000 compounds, 4.4% hits | Potency, µM (series often up to 114 µM), inactives show at the highest dose activity change, negative = inhibition, usual class: inhibitors | O75164 | AID 504339; note: potency is the fitted concentration of half-maximal effect; % is set by controls: 0 for no effect and ±100 for the full control effect; nearly all actives have a fitted effect of over 50% in size
# CtBP-E1A inh = inhibitors of CtBP/E1A interaction | AID 651724 | activity change, % (concentration not given with the values) | 340,000 compounds, 0.49% hits | AlphaScreen GST-E1A/His-CtBP binding, 1536-well; hits give low values; in the data active = activity change below about -65%; inconclusive = mostly about -30% to -63%; note: % is set by controls: 0 for no effect and ±100 for the full control effect
#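 AlphaScreen with 125 nM GST-E1A and 125 nM His-CtBP (5X stocks) in Tris pH 8.0, 300 mM NaCl, BSA, Tween 20, TCEP. Compounds preincubated 2 h at 37 deg C, then glutathione donor/nickel acceptor beads added for 1 h at 37 deg C in dark.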
# G9a block = inhibitors of human histone lysine methyltransferase G9a | G9a H3K9 monomethylation, AlphaScreen, 2 h | Q96KQ7 | 350,000 compounds, 8.8% hits | Potency, µM (doses to about 102 µM), without a hit: at the highest dose activity, negative = inhibition, actives largely listed as inhibitors | AID 504332; note: potency is the fitted concentration of half-maximal effect; % is set by controls: 0 for no effect and ±100 for the full control effect; nearly all actives have a fitted effect of over 75% in size
#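 AlphaScreen read-out: biotin-H3K9 peptide (500 nM) methylation by 20 nM enzyme with 20 uM SAM, 2 h at room temperature after 15 min compound preincubation; anti-monomethyl H3K9 antibody plus donor/acceptor beads, 10 min dark.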
# BAZ2B block = blocks human BAZ2B; Q9UIF8; AlphaScreen BAZ2B-H3K14Ac peptide displacement; Potency, µM (doses to about 114 µM), inactives show at the top dose activity change, negative = inhibition, usual class: inhibitors; 360,000 compounds, 4.4% hits; note: potency is the fitted concentration of half-maximal effect; % is set by controls: 0 for no effect and ±100 for the full control effect; nearly all actives have a fitted effect of over 60% in size
#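 AlphaScreen displacement of biotin-H3(5-23)K14Ac peptide (50 nM final) from BAZ2B (50 nM final) in PBS pH 7.4, 0.01% Tween-20; complex preformed 30 min RT, then compounds (top 110 uM) 30 min RT, beads 20 min dark.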
# HP1b chromo inh = inhibitors of HP1-beta chromodomain binding to methylated histone tails. AlphaScreen HP1-beta / biotin-H3K9me3 peptide binding. Potency, µM (series often up to 114 µM), for the others: top-dose activity change, negative = inhibition, actives largely listed as inhibitors. 390,000 compounds, 0.56% hits. AID 540317; note: potency is the fitted concentration of half-maximal effect; nearly all actives have a fitted effect of over 70% in size
#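 AlphaScreen: HP1-beta (50 nM) preformed 30 min with biotin-H3(1-18)K9me3 peptide (50 nM) in PBS pH 7.4, 0.01% Tween-20. Compound added for 30 min at RT, then streptavidin donor/nickel chelate acceptor beads (10 ug/mL) for 30 min.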
# An asterisk follows results filed as active; ? = inconclusive; . = no result given; [ ] = dose if it differs, or a comment. Shown are actives, neighbours in structure and some others; about 10% of the full set was active somewhere. Unless noted, calls come from the whole dose curve; as a rule, active = well fitted inhibition curve with a large enough effect; inconclusive = small, poorly fitted or top-dose-only effect; inactive = no such curve, though single readings can be large or run the other way.
SMILES,Six1-Eya2 blk,JMJD2A Tudor inh,CtBP-E1A inh,G9a block,BAZ2B block,HP1b chromo inh
O=C(O)c1cc(NCc2cc(O)ccc2O)ccc1O,.,25µM*,.,3.5µM*,.,?
COc1ccc(Cc2cnc(N)nc2N)cc1OC,.,.,.,-5%[12.7 µM],.,.
Cc1cccc(-c2nc(CN3CCN(C(=O)C4CCCO4)CC3)cs2)c1 (stereo not drawn),0,-18%,-4,71µM*,-37%,4%
COc1ccc(-c2nc(CS(=O)(=O)CC(=O)NCc3ccc4c(c3)OCO4)c(C)o2)cc1,1,-14%,1,.,-5%,38%
COC/C=C/C1=CC2=CC(=O)C(C)(OC(=O)c3cnc4ccccc4n3)C(=O)C2=CN1c1ccccc1 (stereo not drawn),-12,?,1,-32%[59 µM],-39%,-10%
COc1ccc(NC(=O)CC2C(=O)N(c3ccccc3)C(=O)N2C2CCCCC2)cc1 (stereo not drawn),.,-7%,.,5%[59 µM],-5%,27%
O=C(O)c1csc(-c2cccs2)n1,4,-8%,-17,79µM*,-18%,22%
COc1cc(CNCc2ccccn2)ccc1OCC(N)=O,?,50µM*,-2,2.2µM*,14µM*,21%
O=C(Oc1ccc2ccc(=O)oc2c1)c1ccc([N+](=O)[O-])cc1,-19,-14%,4,.,-17%,40%
COCCNC(=O)C1CCN(Cc2cc3ccccc3n2Cc2ccc(C)cc2)CC1,.,-28%,.,11%[59 µM],-19%,11%
CC[C@@H](C)[C@H](NC(=O)OC(C)(C)C)c1nnc(S(=O)(=O)Cc2cc(C)ccc2C)o1,-1,10%,1,79µM*,0%,87%
COc1ccc(-c2cn3nc(N4CCC(C(=O)Nc5ccc(C)cc5)CC4)sc3n2)cc1,.,-3%,.,-31%[59 µM],1%,21%
CC(C)Sc1nnc2c3ccccc3n(C)c2n1,.,-18%,.,.,.,39%
C=CCn1c(SCc2ccc(C#N)cc2)nnc1-c1cccc(OC)c1,8,2%,-1,1%,-2%,13%
CC1(C)CC(=O)C2=C(C1)N(c1ccccc1C#N)C(N)=C(C#N)C2c1cccs1 (stereo not drawn),-13,?,-14,40µM*,56µM*,-5%
Cn1cccc1/C=C1\Cc2ccccc2C1=O,-7,-10%,0,-8%[59 µM],-26%,21%
O=C(O)c1ccccc1OC(=O)C12CC3CC(CC(C3)C1)C2,3,-4%,25,.,-12%,24%
Cc1ccc(NC(=O)c2cnc(SCC(=O)N3CCOCC3)n(C)c2=O)cc1,.,-15%,.,10%[59 µM],-3%,20%
CCOC(=O)c1c(-c2ccc(C)o2)csc1NC(=O)CN1CCC(C(N)=O)CC1,-2,-17%,-4,45µM*,?,?
CN(CC1CCOCC1)C(=O)CC1C(=O)NCCN1Cc1ccc(Cl)c(F)c1 (stereo not drawn),-3,-16%,0,50µM*,-2%,25%
Cc1cc(C)c(NC(=O)C(=O)NCC(c2cccnc2)N2CCN(c3ccccc3F)CC2)c(C)c1 (stereo not drawn),.,9%,.,-2%[59 µM],-17%,44%
COc1cc(Br)c(CN2CCCN(C)CC2)cc1OC,9,-17%,.,71µM*,-27%,29%
O=C(OCCC12CC3CC(CC(C3)C1)C2)c1ccc(NCc2cc(O)ccc2O)cc1,?,25µM*,1,.,.,?
CC1CCN(C(c2ccc(F)cc2)c2sc3nc(-c4ccco4)nn3c2O)CC1 (stereo not drawn),.,-19%,.,-10%[59 µM],-25%,16%
COc1ccc2[nH]c(-c3ccc(F)cc3F)cc(=O)c2c1,.,.,.,2%,.,.
SMILES,Six1-Eya2 blk,JMJD2A Tudor inh,CtBP-E1A inh,G9a block,BAZ2B block,HP1b chromo inh
NS(=O)(=O)c1ccc(CCNC(=O)c2ccc3nc(CCc4ccccc4)oc3c2)cc1,.,-3%,.,1%[59 µM],0%,24%[57 µM]
CCc1cc(OCCOCCN(C)C)ccc1Cl,0,2.2µM*,9,?,?,?
Cc1ccc(CNC(=O)c2ccc(N3CCc4ccccc43)c([N+](=O)[O-])c2)cc1,?,8.9µM*,?,8.9µM*,10µM*,32µM*
CCOCN(C(=O)CSc1nc2ccccc2[nH]1)c1c(C)cccc1CC,.,-11%,.,-40%[59 µM],1%,29%
NC(=O)c1oc2ccccc2c1NC(=O)C1CC(=O)N(c2ccccc2)C1 (stereo not drawn),2,-12%,-11,45µM*,0%,29%
CC1(C)CC(=O)C2=C(C1)N(c1cccnc1)C(N)=C(C#N)C2c1cccs1 (stereo not drawn),0,-11%,-4,-15%[59 µM],-4%,42%
CCc1ccccc1N1CCN(S(=O)(=O)c2cc(OC)ccc2OC)CC1,-1,-4%,0,-2%,10%,38%
Cc1c(Cl)cccc1Nc1nn2c(=O)c3ccc(C(=O)NCCC4=CCCCC4)cc3nc2s1,.,-16%,.,-12%[59 µM],-8%,12%
CCOC(=O)c1noc2nc(C)n(CC(=O)Nc3ccc(OC)c(Cl)c3)c(=O)c12,.,-21%,.,-20%[59 µM],0%,27%[57 µM]
CC/C(=N\NC(=O)c1ccc(N(C)C)cc1)c1ccccc1,3,?,2,28µM*,-9%,-2%
O=C(CSc1nnc(-c2ccco2)n1Cc1ccccc1)OC1CCCCC1,-16,-23%[57.1 µM],?,50µM*,?,2%
O=C1[C@@H]2Cc3c([nH]c4ccccc34)C(c3ccccc3)N2C(=O)CN1C1CCN(Cc2ccccc2)CC1 (stereo partly drawn),-7,?,-29,79µM*,32µM*,-5%
COC(=O)CSc1nc2ccc(C)cc2[nH]1,7,-23%,-5,28µM*,1%,34%
Cc1nc2ccccn2c1C(O)(c1ccccc1)c1ccccc1,.,-24%,.,.,.,.
O=S(=O)(c1ccccc1)c1ccc(NCc2ccco2)cc1,1,?,16,-13%[59 µM],-7%,13%
CCS(=O)(=O)c1ccccc1C(=O)N(Cc1cccnc1)c1nc2cc(C)c(C)cc2s1,.,-36%,.,-43%[59 µM],?,23%
C/C=C(\C)CN1CCN(c2ccc(C)cc2)CC1,-12,7.1µM*,-3,10µM*,25µM*,-64%
O=C(NC(=S)Nc1ccc(S(=O)(=O)Nc2nccs2)cc1)c1ccc(F)cc1,0,-34%,-24,10µM*,?,-24%
CCCCn1c(-c2csc(CCC)c2)n[nH]c1=S,5,?,-1,8.9µM*,-4%,20%
COC(=O)c1[nH]c(C)c(/C(O)=C2\C(=O)C(=O)N(CCN3CCOCC3)C2c2ccc(C)o2)c1C (stereo not drawn),1,?,-13,45µM*,-19%,9%
CC(CC(=O)Nc1nnc(C(C)(C)C)s1)c1ccccc1 (stereo not drawn),-2,-17%,.,25µM*,-5%,9%
COc1ccccc1-n1c(-c2ccccc2)c[nH]c1=S,-11,?,0,0.89µM*,?,9%
COCCN=c1scc(-c2ccc3c(c2)NC(=O)CO3)n1/N=C(\C)c1ccc(O)cc1,?,22µM*,-23,.,28µM*,?
